In PubChem BioAssay:
Activity calls are given as the source filed them.

Experiments:
[1] = binders of probe aFSTL3 on microarray, primary screen, stem cell growth factor project, biochemical, small-molecule microarray, fluorescence 635/667 (AID 1064); conditions: higher = more signal;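 further: measures binding of the biotinylated anti-FSTL3 antibody to printed compounds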
[2] = binders from COS7 lysate, DM2A8 probe, primary screen, torsin A project, cell lysate, small-molecule microarray, fluorescence 635/667 (AID 1065); conditions: higher = more signal, COS7 lysate expressing mutant human TOR1A
[3] = binders of probe aFGF2 on microarray, primary screen, stem cell growth factor project, biochemical, small-molecule microarray, fluorescence 635/667 (AID 1067); conditions: higher = more signal;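 further: measures binding of biotinylated aFGF2 protein to printed compounds on slides; z-score merges feature fluorescence and signal-to-noise across triplicate slides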
[4] = binders of probe aFGF10 on microarray, primary screen, stem cell growth factor project, biochemical, small-molecule microarray, fluorescence 635/667 (AID 1071); conditions: higher = more signal;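 further: score merges 667 nm spot intensity and signal to noise from triplicate slides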
[5] = target: Neurogenic locus notch homolog protein 2 (Homo sapiens) (UniProt Q04721); experiment: Notch2 binders on small-molecule microarrays, primary screen, biochemical, small-molecule microarray, 635 nm fluorescence, stem cell growth factors (AID 1073); conditions: Notch2 binding, higher = more signal
[6] = target: Pro-neuregulin-1, membrane-bound isoform (Homo sapiens) (UniProt Q02297); experiment: NRG1 binders on small-molecule microarrays, primary screen, psychiatric disease protein project, biochemical, small-molecule microarray, fluorescence 635/667 (AID 1075); conditions: NRG1 binding, 635 nm fluorescence, higher = more signal;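 further: score combines 667 nm spot fluorescence with signal to noise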
[7] = system: Neuregulin-1 EGF-like domain; experiment: binders of neuregulin-1 EGF-like domain, primary screen, biochemical, small-molecule microarray, 635 nm fluorescence (AID 1081); conditions: small-molecule microarray binding, higher = more signal;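 further: binding of the protein to compounds printed on small-molecule microarray slides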
[8] = FRG1 promoter luciferase signal modulators, primary screen, FRG1 inhibition for FSHD, cell-based, C2C12 myotubes, firefly/Renilla luciferase, luminescence (AID 1084); conditions: higher = more signal, called active from +8 up or from −8 down
[9] = binders of probe aFST on microarray, primary screen, stem cell growth factor project, biochemical, small-molecule microarray, fluorescence 635/667 (AID 1086); conditions: higher = more signal;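 further: score merges 667 nm fluorescence with signal-to-noise of each printed compound spot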
[10] = binders of probe aHhip on microarray, primary screen, stem cell growth factor project, biochemical, small-molecule microarray, fluorescence 635/667 (AID 1087); conditions: higher = more signal;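 further: score merges spot fluorescence at 667nm with spot signal to noise ratio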

Sequence of Neurogenic locus notch homolog protein 2 (Homo sapiens) (Q04721 whole entry, looked up, canonical isoform): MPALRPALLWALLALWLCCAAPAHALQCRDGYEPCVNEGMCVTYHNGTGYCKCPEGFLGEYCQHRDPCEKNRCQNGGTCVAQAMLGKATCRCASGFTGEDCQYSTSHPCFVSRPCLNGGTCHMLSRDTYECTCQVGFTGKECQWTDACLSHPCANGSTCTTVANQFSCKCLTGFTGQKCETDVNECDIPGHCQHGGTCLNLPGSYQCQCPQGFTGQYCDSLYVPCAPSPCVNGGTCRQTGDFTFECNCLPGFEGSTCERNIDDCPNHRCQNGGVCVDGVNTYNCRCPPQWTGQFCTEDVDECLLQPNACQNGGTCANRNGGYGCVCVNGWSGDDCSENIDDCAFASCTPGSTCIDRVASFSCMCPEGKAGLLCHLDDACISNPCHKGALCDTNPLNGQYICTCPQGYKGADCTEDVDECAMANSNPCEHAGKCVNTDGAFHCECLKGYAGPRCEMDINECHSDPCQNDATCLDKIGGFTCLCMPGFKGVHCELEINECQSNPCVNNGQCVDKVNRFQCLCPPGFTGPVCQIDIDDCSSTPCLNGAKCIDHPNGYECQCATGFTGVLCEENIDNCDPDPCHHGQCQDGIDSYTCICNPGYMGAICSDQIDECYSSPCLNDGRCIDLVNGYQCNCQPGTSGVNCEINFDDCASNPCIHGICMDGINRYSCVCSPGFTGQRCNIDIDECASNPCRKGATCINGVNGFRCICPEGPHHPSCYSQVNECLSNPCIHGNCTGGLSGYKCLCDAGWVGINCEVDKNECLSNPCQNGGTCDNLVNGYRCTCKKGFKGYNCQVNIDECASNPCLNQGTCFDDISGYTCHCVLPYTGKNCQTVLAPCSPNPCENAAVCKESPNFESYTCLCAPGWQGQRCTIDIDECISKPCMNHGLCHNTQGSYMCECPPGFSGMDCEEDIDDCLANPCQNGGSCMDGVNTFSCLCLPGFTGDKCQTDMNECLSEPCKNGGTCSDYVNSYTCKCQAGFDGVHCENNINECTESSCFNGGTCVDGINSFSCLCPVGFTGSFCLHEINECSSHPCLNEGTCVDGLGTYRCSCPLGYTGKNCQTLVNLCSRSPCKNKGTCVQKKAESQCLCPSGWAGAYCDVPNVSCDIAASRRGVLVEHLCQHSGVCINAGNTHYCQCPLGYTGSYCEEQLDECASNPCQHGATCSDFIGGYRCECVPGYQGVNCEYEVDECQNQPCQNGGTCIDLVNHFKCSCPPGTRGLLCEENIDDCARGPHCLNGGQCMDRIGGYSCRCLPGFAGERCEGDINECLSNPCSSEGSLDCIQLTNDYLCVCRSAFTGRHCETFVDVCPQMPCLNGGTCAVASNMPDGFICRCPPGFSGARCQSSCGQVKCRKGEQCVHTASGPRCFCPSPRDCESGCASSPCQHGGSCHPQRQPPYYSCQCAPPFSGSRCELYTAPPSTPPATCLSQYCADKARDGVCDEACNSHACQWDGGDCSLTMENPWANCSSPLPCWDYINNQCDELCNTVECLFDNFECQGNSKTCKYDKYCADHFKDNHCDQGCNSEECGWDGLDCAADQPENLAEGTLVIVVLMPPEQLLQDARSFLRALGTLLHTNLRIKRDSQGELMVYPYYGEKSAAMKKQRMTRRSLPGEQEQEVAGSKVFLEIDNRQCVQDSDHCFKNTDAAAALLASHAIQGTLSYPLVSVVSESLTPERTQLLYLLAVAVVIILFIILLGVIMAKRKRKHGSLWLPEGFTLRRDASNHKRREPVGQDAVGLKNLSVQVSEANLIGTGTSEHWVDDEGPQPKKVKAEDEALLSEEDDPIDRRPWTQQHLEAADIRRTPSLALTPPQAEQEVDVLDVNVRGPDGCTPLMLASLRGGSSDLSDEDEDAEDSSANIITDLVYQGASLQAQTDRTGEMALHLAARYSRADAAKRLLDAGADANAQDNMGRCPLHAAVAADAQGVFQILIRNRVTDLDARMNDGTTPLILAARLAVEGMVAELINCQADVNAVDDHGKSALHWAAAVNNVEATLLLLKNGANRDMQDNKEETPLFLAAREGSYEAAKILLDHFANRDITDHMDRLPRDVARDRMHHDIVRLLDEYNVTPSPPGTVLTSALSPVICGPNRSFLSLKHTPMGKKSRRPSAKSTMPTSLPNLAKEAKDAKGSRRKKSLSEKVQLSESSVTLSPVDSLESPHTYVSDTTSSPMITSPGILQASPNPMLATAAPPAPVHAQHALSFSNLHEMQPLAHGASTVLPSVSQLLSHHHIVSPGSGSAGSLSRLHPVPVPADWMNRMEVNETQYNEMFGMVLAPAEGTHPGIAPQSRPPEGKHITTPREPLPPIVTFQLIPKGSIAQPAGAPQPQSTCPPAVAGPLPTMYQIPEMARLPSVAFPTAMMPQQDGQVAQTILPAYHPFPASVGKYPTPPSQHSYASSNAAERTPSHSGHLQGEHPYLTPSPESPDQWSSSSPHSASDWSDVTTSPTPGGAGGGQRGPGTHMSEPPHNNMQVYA
Sequence of Pro-neuregulin-1, membrane-bound isoform (Homo sapiens) (Q02297 whole entry, looked up, the tested form may be a part, canonical isoform): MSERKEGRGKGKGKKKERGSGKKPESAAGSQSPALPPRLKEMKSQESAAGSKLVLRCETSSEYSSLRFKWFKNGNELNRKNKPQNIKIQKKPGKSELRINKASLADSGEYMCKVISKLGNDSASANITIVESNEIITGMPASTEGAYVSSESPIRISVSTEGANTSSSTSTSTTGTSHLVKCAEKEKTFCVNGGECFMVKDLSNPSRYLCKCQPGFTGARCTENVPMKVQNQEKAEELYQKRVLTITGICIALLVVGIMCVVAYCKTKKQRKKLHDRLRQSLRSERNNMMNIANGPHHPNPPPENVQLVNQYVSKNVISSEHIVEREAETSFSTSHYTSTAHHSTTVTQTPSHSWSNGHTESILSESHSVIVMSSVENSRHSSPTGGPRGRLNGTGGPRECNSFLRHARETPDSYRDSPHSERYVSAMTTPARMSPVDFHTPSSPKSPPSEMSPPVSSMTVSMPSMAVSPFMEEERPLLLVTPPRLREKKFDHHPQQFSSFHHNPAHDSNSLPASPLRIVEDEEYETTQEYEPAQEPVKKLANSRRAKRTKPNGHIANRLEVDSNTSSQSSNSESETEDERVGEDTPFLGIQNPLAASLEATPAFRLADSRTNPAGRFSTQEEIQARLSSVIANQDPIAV

Row | SMILES | composite z-score [1] | composite z-score [2] | composite z-score [3] | composite z-score [4] | composite z-score [5] | composite z-score [6] | composite z-score [7] | z-score [8] | composite z-score [9] | composite z-score [10]
1 | C=CCC(OC(C)=O)[C@@H]1[C@@H](N(Cc2ccc(-c3cccc(C(F)(F)F)c3)o2)C(=O)Cc2ccc(F)cc2)c2cc(OCCCO)ccc2N1C(=O)Cc1ccc2ccccc2c1 (stereo not given in full) | 0.136 | -0.648 | -0.129 | 0.53 | -0.349 | -0.257 | -0.285 | 0.116 (inactive) | -0.106 | -0.212
2 | CN(C)CCCC[C@@H]1NC(=O)[C@@H]2C[C@H](C(=O)NCCCCCN)[C@H](c3cccc(OCCO)c3)N2C1=O | -0.439 | 1.75 | -0.121 | 0.549 | 0.549 | 1.09 | 1.35 | -1.02 (inactive) | 0.153 | 0.0722
3 | CCOC(=O)C1=CC[C@@H](c2ccc(OC)cc2)N(S(=O)(=O)c2ccc(C)cc2)[C@H]1CC | -0.295 | 0.495 | -0.067 | 0.398 | 1.66 | 1.13 | 1.11 | -3.47 (inactive) | 1.14 | -0.0645
4 | [N-]=[N+]=Nc1ccccc1[C@H]1OC(c2ccc(OCCCO)cc2)=N[C@@]1(Cc1ccccc1)C(=O)NCC(O)CO (stereo not given in full) | 0.277 | 0.0899 | 0.0528 | 0.231 | 1.36 | 1.19 | 1.12 | 2.22 (inactive) | 1.03 | -0.0541
5 | COCCOC(=O)N1C(=O)[C@@]2(c3ccccc31)[C@H](C(=O)N1CCN(c3ncccn3)CC1)[C@H]1C(=O)O[C@H](c3ccccc3)[C@H](c3ccccc3)N1[C@@H]2c1ccccc1OCCO | -0.287 | 0.514 | 0.168 | 0.7 | 0.827 | 0.111 | 1.13 | -1.12 (inactive) | 0.244 | -0.0919
6 | CC(C)[Si](C#CCCc1ccccc1)(O[C@H](c1ccccc1)c1cn(Cc2ccccc2)nn1)C(C)C | -0.454 | -0.137 | -0.116 | 0.529 | 0.186 | 0.215 | 1.12 | 0.0497 (inactive) | 0.584 | 0.0401
7 | C=CC1c2cc(O)c(OC)cc2CCN1C (stereo not given) | 0.0043 | -0.231 | -0.103 | 0.275 | -0.208 | 0.0582 | 1.06 | -0.201 (inactive) | 0.0531 | 0.0373
8 | COC(=O)[C@@]1(Cc2ccccc2)[C@H]2c3cc(C(=O)N(C)C)n(CCO)c3C[C@H]2CN1C(=O)c1ccccc1 | 0.348 | 0.0312 | 0.152 | 1.14 | 1.39 | 1.93 | 1.17 | 1.27 (inactive) | 0.647 | -0.418
9 | CCCCCC1=C2CNC(Cc3ccccc3)(C(=O)OC)C=C2C(C)C1=O (stereo not given) | 1.16 | 0.249 | -0.0593 | 0.279 | 0.227 | 0.932 | 0.446 | 1.53 (inactive) | 0.602 | 0.604
10 | CC(=O)NCCCC[C@@H]1NC(=O)[C@H]2C[C@@H](C(=O)NCCCCCCNC(=O)CS)[C@@H](c3cccc(OCCO)c3)N2C1=O | 0.419 | 0.611 | 0.0252 | 0.492 | -0.681 | 0.465 | 1.42 | 0.799 (inactive) | -0.0535 | -0.0618
11 | CCCNC(=O)[C@@]1(Sc2ccc(C)cc2)CC(=O)N(Cc2ccccc2Cl)[C@@H]1c1ccc(CO)cc1I | 0.746 | -1.23 | -0.127 | -0.391 | -1.13 | 1.4 | 0.895 | -1.6 (inactive) | 0.0493 | 0.106
12 | CCCCN1CC=CC23O[C@@H]4/C=C\CCCOC(=O)C4[C@H]2C(=O)N(C(CO)C(C)C)[C@@H]3C1=O (stereo not given in full) | -0.1 | 0.0253 | -0.101 | 0.728 | -0.185 | -0.164 | 1.47 | 0.723 (inactive) | -0.228 | -0.236
13 | COc1ccc(C(=O)Nc2ccc3c(c2)[C@@]2(O[C@H](CCO)[C@@H]([Si](C)(C)c4ccc(OC)cc4)[C@@H]2C)C(=O)N3Cc2ccccc2)cc1 | -0.122 | 0.143 | -0.0333 | -0.0652 | 0.562 | 0.929 | 1.07 | -3.68 (inactive) | 0.154 | 0.2
14 | C[C@@H]1NC(=O)C([C@@H](C)OCc2ccccc2)NC(=O)[C@@]23C(=O)N[C@@H](Cc4ccccc4)C2[C@H](C)[C@@]2(C)O[C@H]2C3/C=C/C/C=C\CNC1=O (stereo not given in full) | -0.439 | -0.328 | -0.0578 | 0.341 | -0.0879 | 0.671 | 0.503 | -0.116 (inactive) | -0.502 | -0.236
15 | C=C(COC)/C(=C/C[C@@H](OC(C)=O)c1ccccc1OCCO)c1cnc2ccccc2c1 | -0.0428 | 1.58 | -0.0695 | 0.339 | 1.03 | 1.23 | 1.13 | -0.305 (inactive) | 0.278 | -0.169
16 | C=CCNC(=O)[C@H]1[C@@H]2C(=O)O[C@@H](c3ccccc3)[C@@H](c3ccccc3)N2[C@@H](c2ccccc2OCCO)[C@]12C(=O)N(C(=O)OCCOC)c1ccc(C#Cc3ccc(OC)cc3)cc12 | 0.0122 | 0.633 | 0.0074 | 0.668 | 0.615 | 1.33 | 1.21 | 1.34 (inactive) | 0.101 | -0.0645
17 | [N-]=[N+]=NCc1ccccc1[C@@H]1OC(c2ccc(OCCCO)cc2)=N[C@]1(Cc1ccccc1N=[N+]=[N-])C(=O)NCC(O)CO (stereo not given in full) | -0.166 | 0.57 | 0.145 | 0.61 | 1.53 | 1.99 | 0.981 | 0.0407 (inactive) | 1.84 | 0.272

Row | SMILES | composite z-score [1] | composite z-score [2] | composite z-score [3] | composite z-score [4] | composite z-score [5] | composite z-score [6] | composite z-score [7] | z-score [8] | composite z-score [9] | composite z-score [10]
18 | CN1C(=O)[C@@H]2[C@@H](CC(COc3ccccc3)=C3[C@@H](CCc4ccccc4)OB(O)C[C@@H]32)C1=O | -0.124 | 0.275 | -0.0415 | 0.121 | 0.371 | 0.445 | 0.56 | -0.799 (inactive) | 0.0157 | -0.0994
19 | COC(=O)[C@]1(Cc2ccccc2)N=C(c2ccc(OCCCO)cc2)O[C@@H]1c1ccccc1CN=[N+]=[N-] | 0.278 | -0.235 | -0.0266 | -0.214 | 0.582 | 0.718 | 1.29 | 1.48 (inactive) | 0.693 | -0.134
20 | COC(=O)[C@@]1(Cc2ccc(F)cc2)[C@H]2c3cc(C(=O)N4CCCC4)n(Cc4cc(F)cc5c4OCOC5)c3C[C@H]2CN1C(=O)c1ccccc1 | 0.653 | -0.622 | 0.13 | 0.816 | 1.75 | 1.69 | 0.102 | 0.869 (inactive) | 1.56 | 0.0759
21 | COCCn1c(C(=O)N(C)C)cc2c1C[C@H]1CN(C(=O)c3ccccc3)[C@@](Cc3ccc(OC)cc3)(C(=O)OC)[C@@H]21 | 0.609 | -0.478 | -0.19 | 0.34 | 1.64 | 1.54 | 1.27 | 1.54 (inactive) | 1.32 | 0.0053
22 | COC(=O)[C@@]1(Cc2ccc(OC)cc2)[C@H]2c3cc(C(=O)N4CCCC4)n(Cc4ccc(C(F)(F)F)nc4)c3C[C@H]2CN1C(=O)c1ccccc1 | 0.308 | 0.374 | -0.102 | 0.999 | 1.21 | 1.66 | 1.24 | 0.491 (inactive) | -0.25 | 0.388
23 | CCOC(=O)C1=CC[C@@H](c2ccccc2)N(S(=O)(=O)c2ccc(C)cc2)[C@H]1c1ccccc1I | -0.312 | 0.215 | 0.162 | 0.571 | 1.48 | 1.05 | 1.12 | -2.08 (inactive) | 1.92 | 0.0662
24 | CCCC[C@H]1OB(O)C[C@H]2C1=C(COc1ccccc1)C[C@H]1C(=O)C=CC(=O)[C@H]12 | -0.315 | 0.351 | -0.0503 | 0.603 | 0.489 | 0.169 | 0.19 | -1.1 (inactive) | 0.23 | 0.316
25 | CN(C)CCCCNC(=O)[C@H]1C[C@H]2C(=O)NCC(=O)N2[C@H]1c1ccc(O)cc1 | -0.772 | -1.42 | -0.273 | -0.814 | -0.929 | 0.68 | 1.07 | 5.11 (inactive) | 0.0525 | -0.407
26 | COC(=O)C1=CC(CCCO)=CC(c2cccs2)N(Cc2cc3c(cc2Br)OCO3)C=C1C(=O)OC (stereo not given) | 0.0066 | 0.951 | 0.0931 | 1.02 | 1.27 | 1.66 | 1.33 | -2.18 (inactive) | 0.182 | 0.0972
27 | CC(C)OC(=O)CC(=O)CC(O)c1cccc([N+](=O)[O-])c1 (stereo not given) | 0.62 | 1.22 | -0.0028 | 0.376 | 0.546 | 0.334 | 0.947 | -1 (inactive) | 0.815 | -0.305
28 | CN(C)c1ccc(C(O)C2C=CC3C(=O)N(Cc4ccccc4)C(=O)C3N2n2cnnc2)cc1 (stereo not given) | 0.0652 | 0.0666 | -0.0303 | 0.0521 | 0.0282 | -0.161 | -0.103 | -1.18 (inactive) | 0.198 | 0.244
29 | NC(=O)NCC#Cc1ccc2c(c1)[C@]1(C(=O)N2)[C@H](c2ccc(OCCO)cc2)N2[C@H](c3ccccc3)[C@H](c3ccccc3)OC(=O)[C@H]2[C@@H]1C(=O)O | -0.218 | 1.36 | -0.187 | 0.23 | -0.459 | 1.68 | -0.269 | 0.542 (inactive) | 0.0897 | -0.374
30 | COCCCNC(=O)[C@@]1(Sc2ccc(C)cc2)CC(=O)N(Cc2ccccc2C(F)(F)F)[C@@H]1c1ccc(CO)cc1I | 1.21 | -0.204 | -0.132 | -2.12 | -1.8 | 1.17 | -0.823 | -0.903 (inactive) | -0.228 | -0.132
31 | CC1CC/C=C\[C@H]2OC34C=CCN(CCN5CCOCC5)C(=O)[C@H]3N(CCCO)C(=O)[C@@H]4C2C(=O)O1 (stereo not given in full) | -0.215 | 0.0721 | -0.183 | -0.0957 | -0.475 | -0.376 | 1.07 | 0.149 (inactive) | -0.354 | -0.0994
32 | C=C(C)[C@@H]1CC=C(C(O)C2C=CC3C(=O)N(c4ccccc4)C(=O)C3N2Nc2ccc([N+](=O)[O-])cc2)CC1 (stereo not given in full) | -0.308 | 0.356 | -0.0784 | 1.05 | 1.61 | 1.07 | 1.24 | -0.0111 (inactive) | 1.57 | 0.167
33 | C=C(CCCC)C(=O)CC[C@H](OC(=O)c1ccccc1-c1ccccc1C(=O)O)c1ccc(OCCO)cc1 | -0.441 | 1.06 | -0.0876 | 0.315 | -0.181 | 1.13 | 1.19 | -0.62 (inactive) | 0.393 | -0.236
